Experimental data from PubChem BioAssay (EPA / NIEHS).
Calls of active or inactive are those of the source. How the source made its calls: active means hit-call score of the fitted dose curve at least 0.9, where 1 is the maximum; inactive means score below 0.9.

Assays:
[1] = ATG_CRE_CIS: Attagene CIS-FACTORIAL HepG2 Assay for human cAMP Responsive Element (CRE) binding protein 3 (AID 2282926); conditions: HepG2 CRE cis-reporter, Attagene multiplexed mRNA; actives raise or lower the signal
In short: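 Cells carrying cis-regulated reporter constructs respond through their own endogenous factors. After 24 h treatment, RNA is reverse-transcribed, amplified, labelled and sized by capillary electrophoresis; up- and down-regulation are both scored against vehicle.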

[2] = ATG_DR4_LXR_CIS: Attagene CIS-FACTORIAL HepG2 Assay for human Liver X Receptor (LXR), DR4 submotif (AID 2282929); conditions: HepG2 Attagene DR4 cis-reporter, mRNA transcription; actives raise or lower the signal
In short: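 HepG2, transient MRTU transfection, cis-element (DR4) promoter; 24 h compound exposure; total RNA → oligo(dT) RT → PCR → 6-FAM primer extension → HpaI cut → CE. Gain/loss vs DMSO, bidirectional fit.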

[3] = ATG_AP_2_CIS: Attagene CIS-FACTORIAL HepG2 Assay for human Activator Protein 2 (AP-2) (AID 2282932); conditions: HepG2 AP-2 cis-reporter, Attagene transcription factor profiling; actives raise or lower the signal
In short: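 Read-out: fluorescent reporter mRNA via RT-PCR and capillary electrophoresis, 24 h post-dose in transiently transfected HepG2. Endogenous factors drive cis-promoter reporters; gain or loss of signal fitted bidirectionally against DMSO.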

[4] = ATG_BRE_CIS: Attagene CIS-FACTORIAL HepG2 Assay for human Bone Morphogenetic Protein (BMP) Response Element (BRE) (AID 2282933); conditions: HepG2 BMP response element reporter, Attagene transcription factor profiling; actives raise or lower the signal
In short: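 A HepG2 multiplex reporter system measured inducible reporter mRNA 24 h post-dosing. Detection: RT-PCR, 6-FAM primer extension, HpaI digestion, capillary electrophoresis. Activity fitted bidirectionally relative to DMSO.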

[5] = molecular target: Transcription factor E2F1 (Homo sapiens) (UniProt Q01094); assay: ATG_E2F_CIS: Attagene CIS-FACTORIAL HepG2 Assay for human E2F Transcription Factor 1 (AID 2282935); conditions: HepG2 Attagene cis-reporter, E2F reporter RNA transcripts; actives raise or lower the signal
Chain of Transcription factor E2F1 (Homo sapiens) (Q01094 whole entry, looked up): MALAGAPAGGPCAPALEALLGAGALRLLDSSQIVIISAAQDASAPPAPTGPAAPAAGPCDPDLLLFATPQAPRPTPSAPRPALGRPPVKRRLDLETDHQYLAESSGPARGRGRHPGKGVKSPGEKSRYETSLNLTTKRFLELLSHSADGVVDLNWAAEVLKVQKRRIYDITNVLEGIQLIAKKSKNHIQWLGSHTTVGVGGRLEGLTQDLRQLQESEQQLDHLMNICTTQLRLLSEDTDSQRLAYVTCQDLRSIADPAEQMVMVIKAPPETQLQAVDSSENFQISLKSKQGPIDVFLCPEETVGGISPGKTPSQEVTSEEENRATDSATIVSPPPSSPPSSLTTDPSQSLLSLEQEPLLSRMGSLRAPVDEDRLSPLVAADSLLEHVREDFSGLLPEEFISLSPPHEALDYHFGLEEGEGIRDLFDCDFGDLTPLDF
In short: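 Transient MRTU transfection of HepG2; 24 h compound exposure; RNA → oligo(dT) RT → PCR → FAM label → HpaI cut → CE fluorescence. Gain/loss of signal fit against DMSO.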

[6] = ATG_E_Box_CIS: Attagene CIS-FACTORIAL HepG2 Assay for human Enhancer Box (E-box) (AID 2282936); conditions: HepG2 E-box cis-reporter transcription, actives raise or lower the signal
In short: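 Transiently transfected HepG2, endogenous TF-driven reporters, 24 h dosing. Readout: RT-PCR plus capillary electrophoresis of fluorescent reporter fragments. Gain or loss of signal fitted bidirectionally against DMSO baseline.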

[7] = ATG_M_19_CIS: Attagene CIS-FACTORIAL HepG2 Assay for M19 Transcription Factor (Internal Marker) (AID 2282939); conditions: HepG2 Attagene CIS-FACTORIAL M19 internal marker reporter; actives raise or lower the signal
In short: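 Chemical-treated HepG2 (24 h) with MRTU constructs; reporter transcripts detected by fluorescent RT-PCR fragment analysis on capillary electrophoresis. Internal background marker, DMSO as baseline.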

[8] = ATG_Ets_CIS: Attagene CIS-FACTORIAL HepG2 Assay for human Erythroblast Transformation Specific (ETS) (AID 2282941); conditions: HepG2 ETS cis-reporter transcription, actives raise or lower the signal
In short: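 Multiplexed reporter transcript profiling: HepG2, 24 h treatment, total RNA to cDNA, PCR, 6-FAM labelling, HpaI cut, capillary electrophoresis. Gain- or loss-of-signal fitted against DMSO.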

[9] = molecular target: Hepatocyte nuclear factor 3-beta (Homo sapiens) (UniProt Q9Y261); assay: ATG_FoxA2_CIS: Attagene CIS-FACTORIAL HepG2 Assay for human Forkhead box A2 (FOXA2) (AID 2282942); conditions: HepG2 cis-reporter transcription factor activity, 24 h; actives raise or lower the signal
Chain of Hepatocyte nuclear factor 3-beta (Homo sapiens) (Q9Y261 whole entry, looked up): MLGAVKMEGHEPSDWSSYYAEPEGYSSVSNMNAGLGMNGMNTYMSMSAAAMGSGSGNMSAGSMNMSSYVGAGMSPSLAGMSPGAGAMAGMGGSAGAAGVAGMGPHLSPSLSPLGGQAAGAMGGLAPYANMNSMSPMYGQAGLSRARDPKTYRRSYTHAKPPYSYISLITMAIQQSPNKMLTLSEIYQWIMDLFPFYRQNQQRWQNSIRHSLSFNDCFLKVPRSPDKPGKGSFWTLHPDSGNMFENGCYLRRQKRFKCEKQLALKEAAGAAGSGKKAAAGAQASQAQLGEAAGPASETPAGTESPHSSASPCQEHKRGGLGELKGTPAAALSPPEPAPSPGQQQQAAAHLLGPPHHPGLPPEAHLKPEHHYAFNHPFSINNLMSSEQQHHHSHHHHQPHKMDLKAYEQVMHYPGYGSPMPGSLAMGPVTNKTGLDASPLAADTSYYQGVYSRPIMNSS
In short: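 Transient MRTU transfection of HepG2 liver cells; 24 h treatment; total RNA → oligo(dT) RT → PCR → FAM primer extension → HpaI cut → CE. Bidirectional fit vs DMSO.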

[10] = ATG_FoxO_CIS: Attagene CIS-FACTORIAL HepG2 Assay for human Forkhead box O (FoxO) (AID 2282943); conditions: HepG2 Attagene cis-reporter, FoxO element, mRNA; actives raise or lower the signal
In short: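 HepG2 cells transiently transfected with cis-element-driven reporter units report endogenous FoxO activity. After 24 h chemical exposure, reporter mRNA quantified by RT-PCR, fluorescent labeling, HpaI digestion and capillary electrophoresis; bidirectional fit versus DMSO.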

[11] = ATG_GATA_CIS: Attagene CIS-FACTORIAL HepG2 Assay for human GATA Binding Protein (AID 2282944); conditions: HepG2 GATA cis-element reporter, Attagene multiplex mRNA; actives raise or lower the signal
In short: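 Transfected cis-reporter HepG2 cells were treated with chemicals for 24 hours. Total RNA was then converted to cDNA, amplified with reporter-specific primers and analysed by fluorescent capillary electrophoresis, using DMSO-treated wells as baseline.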

[12] = ATG_M_32_CIS: Attagene CIS-FACTORIAL HepG2 Assay for M32 Transcription Factor (Internal Marker) (AID 2282949); conditions: HepG2 Attagene cis-factorial M32 reporter, mRNA; actives raise or lower the signal;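 further: background control marker of the multiplexed CIS panel rather than a real target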
In short: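 Using DMSO as baseline, bidirectional curve fits were applied to reporter mRNA signals. These came from transiently transfected HepG2 cells exposed for 24 h, with RNA analysed by RT-PCR, FAM primer extension, HpaI digestion and CE.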

[13] = ATG_PXRE_CIS: Attagene CIS-FACTORIAL HepG2 Assay for human Pregnane X Receptor Element (PXRE) (AID 2282957); conditions: HepG2 Attagene CIS-FACTORIAL PXRE reporter, mRNA; actives raise or lower the signal
In short: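 Endogenous transcription factor activity in HepG2 was gauged through induction of reporter mRNA driven by a cis-regulating promoter element, sampled 24 h post-treatment. Activity was fitted in both directions against DMSO negative control.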

[14] = ATG_Sox_CIS: Attagene CIS-FACTORIAL HepG2 Assay for human SRY-box transcription factor (SOX) (AID 2282960); conditions: HepG2 Attagene cis-factorial SOX reporter, mRNA; actives raise or lower the signal
In short: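 Endogenous factor activity in human liver HepG2 cells carrying transfected cis-regulated reporter units. RNA taken 24 h post-dose, reverse-transcribed, PCR-amplified and sized by capillary electrophoresis. Gain or loss of signal fitted relative to DMSO.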

[15] = molecular target: Transcription factor Sp1 (Homo sapiens) (UniProt P08047); assay: ATG_Sp1_CIS: Attagene CIS-FACTORIAL HepG2 Assay for human Specificity Protein 1 (Sp1) (AID 2282961); conditions: HepG2 Sp1 cis-reporter transcription, actives raise or lower the signal
Chain of Transcription factor Sp1 (Homo sapiens) (P08047 whole entry, looked up): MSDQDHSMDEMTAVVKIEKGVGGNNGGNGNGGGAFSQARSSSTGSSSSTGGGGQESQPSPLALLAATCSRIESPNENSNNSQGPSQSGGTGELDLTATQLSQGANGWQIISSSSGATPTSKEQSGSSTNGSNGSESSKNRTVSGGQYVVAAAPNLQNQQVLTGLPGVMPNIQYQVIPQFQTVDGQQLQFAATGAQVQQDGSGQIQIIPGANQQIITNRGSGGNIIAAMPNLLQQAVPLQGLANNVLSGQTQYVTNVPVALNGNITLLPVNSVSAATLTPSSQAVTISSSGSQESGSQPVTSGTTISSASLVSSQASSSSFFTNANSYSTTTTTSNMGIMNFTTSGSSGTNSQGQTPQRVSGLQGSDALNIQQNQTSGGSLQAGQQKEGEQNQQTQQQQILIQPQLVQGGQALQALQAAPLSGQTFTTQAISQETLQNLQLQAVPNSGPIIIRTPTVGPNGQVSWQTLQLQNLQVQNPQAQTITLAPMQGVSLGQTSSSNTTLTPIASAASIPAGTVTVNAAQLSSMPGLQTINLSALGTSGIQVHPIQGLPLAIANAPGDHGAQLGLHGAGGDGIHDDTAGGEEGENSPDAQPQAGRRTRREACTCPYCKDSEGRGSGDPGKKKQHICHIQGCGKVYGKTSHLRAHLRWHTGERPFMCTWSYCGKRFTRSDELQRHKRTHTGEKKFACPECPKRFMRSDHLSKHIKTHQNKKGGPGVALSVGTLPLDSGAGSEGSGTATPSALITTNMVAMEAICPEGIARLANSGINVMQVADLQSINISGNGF
In short: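 Transient MRTU-transfected HepG2, 24 h compound exposure. Total RNA → oligo(dT) RT → PCR of reporter → 6-FAM primer extension → HpaI digest → CE. Endpoint fitted both directions vs DMSO.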

[16] = ATG_SREBP_CIS: Attagene CIS-FACTORIAL HepG2 Assay for human Sterol Regulatory Element Binding (SREBP) (AID 2282962); conditions: HepG2 Attagene cis-factorial SREBP reporter, mRNA; actives raise or lower the signal
In short: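 Values derive from bidirectional curve fitting with DMSO as baseline. The underlying measurement is reporter mRNA from cis-element-regulated units in transiently transfected HepG2, quantified by RT-PCR and capillary electrophoresis after 24 h exposure.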

[17] = molecular target: Signal transducer and activator of transcription 3 (Homo sapiens) (UniProt P40763); assay: ATG_STAT3_CIS: Attagene CIS-FACTORIAL HepG2 Assay for human Signal Transducer and Activator of Transcription 3 (STAT3) (AID 2282963); conditions: HepG2, Attagene cis-factorial STAT3 reporter transcription; actives raise or lower the signal
Chain of Signal transducer and activator of transcription 3 (Homo sapiens) (P40763 whole entry, looked up, the tested form may be a part): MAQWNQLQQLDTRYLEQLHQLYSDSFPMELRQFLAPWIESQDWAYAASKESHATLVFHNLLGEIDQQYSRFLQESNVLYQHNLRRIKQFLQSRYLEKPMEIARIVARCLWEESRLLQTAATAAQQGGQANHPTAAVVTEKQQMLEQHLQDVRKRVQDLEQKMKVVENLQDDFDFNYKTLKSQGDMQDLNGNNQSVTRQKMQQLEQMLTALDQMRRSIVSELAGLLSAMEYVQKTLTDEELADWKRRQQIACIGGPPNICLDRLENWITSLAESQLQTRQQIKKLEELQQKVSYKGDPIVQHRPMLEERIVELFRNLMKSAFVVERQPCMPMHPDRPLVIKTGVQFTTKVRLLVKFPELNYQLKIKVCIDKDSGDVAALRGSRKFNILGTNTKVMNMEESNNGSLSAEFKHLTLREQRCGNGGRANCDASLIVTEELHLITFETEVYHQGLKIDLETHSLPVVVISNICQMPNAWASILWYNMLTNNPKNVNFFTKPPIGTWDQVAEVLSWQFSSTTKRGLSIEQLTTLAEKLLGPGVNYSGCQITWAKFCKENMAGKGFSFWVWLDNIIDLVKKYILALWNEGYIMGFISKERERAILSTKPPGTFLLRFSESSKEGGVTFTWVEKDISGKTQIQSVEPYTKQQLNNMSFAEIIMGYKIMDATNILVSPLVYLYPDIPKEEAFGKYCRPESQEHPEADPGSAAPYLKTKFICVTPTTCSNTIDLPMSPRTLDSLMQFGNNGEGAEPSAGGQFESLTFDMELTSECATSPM
In short: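 Readout: fluorescent reporter mRNA fragments resolved by capillary electrophoresis. Setup: HepG2 transfected with MRTUs reporting endogenous transcription-factor activity, dosed 24 h. Gain or loss of signal fitted bidirectionally against DMSO control.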

[18] = ATG_TA_CIS: Attagene CIS-FACTORIAL HepG2 Assay for human TA Basal Promoter (AID 2282964); conditions: HepG2 Attagene CIS-factorial TA basal promoter reporter; actives raise or lower the signal
In short: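 Background internal-marker endpoint from a 52-component HepG2 cis-reporter panel. Cells treated 24 h; reporter transcripts quantified via RT-PCR and CE fluorescence against DMSO baseline.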

[19] = ATG_TCF_b_cat_CIS: Attagene CIS-FACTORIAL HepG2 Assay for human T-Cell-Factor with beta-catenin (TCF/b-cat) (AID 2282965); conditions: HepG2 TCF/beta-catenin cis-reporter transcription, actives raise or lower the signal
In short: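 HepG2 cells transiently transfected with cis-promoter-driven multiplexed reporter units; reporter mRNA measured 24 h after dosing by RT-PCR, FAM labelling, HpaI digestion and capillary electrophoresis. Bidirectional fitting relative to DMSO baseline.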

[20] = ATG_TGFb_CIS: Attagene CIS-FACTORIAL HepG2 Assay for human Transforming Growth Factor (TGF) (AID 2282967); conditions: HepG2 Attagene CIS TGFb reporter, mRNA transcription; actives raise or lower the signal
In short: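 Liver HepG2 line, cis-factorial reporter panel, 24 h dosing. Quantitation: RT-PCR products labeled with 6-FAM, cut with HpaI, resolved by capillary electrophoresis; DMSO-referenced bidirectional analysis.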

Measured: AC50

CCC1CCC(=O)O1 (stereo not given)
active: [13] 27.3 µM
inactive: all other assays above

C[C@]12CC[C@H]3[C@@H](CC[C@@]45O[C@@H]4C(O)=C(C#N)C[C@]35C)[C@@H]1CC[C@@H]2O
active: [13] 27.2 µM | [19] 75 µM
inactive: all other assays above

CCC(Br)(CC)C(=O)NC(N)=O
active: [13] 48.5 µM
inactive: all other assays above

[CH3][Sn]([CH3])([Cl])[Cl]
inactive: all assays above

C=CC(=O)OC
inactive: all assays above

CN(C)C(=O)C(c1ccccc1)c1ccccc1
active: [13] 9.67 µM
inactive: all other assays above

O=C(CCl)c1ccccc1
active: [1] 8.31 µM | [2] 21.1 µM | [3] 18.9 µM | [6] 16.2 µM
inactive: all other assays above
